Structures are written as SMILES. Unmarked numbers belong to inactive results. Records with an inconclusive call do not appear. Active and inactive are the calls of the source. Unless noted, calls come from the whole dose curve.

Assay [1] is described as follows: Nuclear factor erythroid 2-related factor 2/antioxidant responsive element (Nrf2/ARE) small molecule agonists: qHTS cell viability counter screen in human keratinocytes (AID 1919968; active = well fitted curve in the direction sought with a large enough effect in the repeat runs; an effect the other way counts as inactive or inconclusive; note: nearly all actives have a fitted effect of over 55% in size; note: potency is the fitted concentration of half-maximal effect). In outline: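 Cells of the KeratinoSens line were plated at 1,500 per well and left for 5 h before compound transfer from DMSO stocks. After a 23 h incubation (37 C, 5% CO2), CellTiter-Fluor was added. Signal was taken as fluorescence intensity 1 h later.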
Background: Quantitative high-throughput screening tests each substance at several concentrations.

The nature of assay [2]: Nuclear factor erythroid 2-related factor 2/antioxidant responsive element (Nrf2/ARE) small molecule agonists: luciferase reporter gene qHTS assay in human keratinocytes (AID 1919969). Note: nearly all actives have a fitted effect of over 35% in size. Note: potency is the fitted concentration of half-maximal effect.
The target of assay [3] is Gonadotropin-releasing hormone receptor (Homo sapiens) (UniProt P30968). In words: Human gonadotropin-releasing hormone receptor (GnRHR) small molecule agonists, calcium flux assay in GnRHR-HEK293 cells (AID 1920063). Note: nearly all actives have a fitted effect of over 35% in size. In outline: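 Compounds dissolved in DMSO are pin-transferred onto dye-loaded GnRHR-HEK293 cells, which were seeded 18 h before at 37 C/5% CO2. Calcium signal is read as fluorescence intensity at 1 s intervals for 3 min.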
Chain of Gonadotropin-releasing hormone receptor (Homo sapiens) (P30968 whole entry, looked up): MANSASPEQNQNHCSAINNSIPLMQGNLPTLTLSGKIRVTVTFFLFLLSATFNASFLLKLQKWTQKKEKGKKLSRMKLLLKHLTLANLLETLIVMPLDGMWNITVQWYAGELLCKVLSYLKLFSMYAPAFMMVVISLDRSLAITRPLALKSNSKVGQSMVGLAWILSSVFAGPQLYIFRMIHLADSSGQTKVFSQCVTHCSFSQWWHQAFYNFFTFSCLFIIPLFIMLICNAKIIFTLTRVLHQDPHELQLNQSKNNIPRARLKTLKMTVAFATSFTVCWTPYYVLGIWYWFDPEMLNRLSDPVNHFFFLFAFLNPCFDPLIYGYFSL
On the technique in general: Calcium flux is commonly read through the fluorescence of an indicator in the cells.

Assay [4] concerns the target KiSS-1 receptor (Homo sapiens) (UniProt Q969F8). In words: Human kisspeptin (KISS1R) small molecule agonists, calcium flux assay in KISS1R-HEK293 cells (AID 1920064; active = well fitted curve in the direction sought with a large enough effect in the repeat runs; an effect the other way counts as inactive or inconclusive). In outline:
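Cell line: HEK293, stable human KISS1R. Dye loading 1 h at 37 C after 18 h culture. Read: kinetic fluorescence, 480/540 nm, 3 min at 1 s intervals.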

Assay [5] in a line: G protein-coupled receptor (GPCR) small molecule agonists, calcium flux assay: HEK293 wild type cell line counter screen (AID 1920065). The essentials: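 Tox21 10K compounds, 15 concentrations each in triplicate, pin-transferred in DMSO onto dye-loaded cells; kinetic read at 480/540 nm for 3 min, 1 s intervals.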
Assay [6] can be described thus: p53 small molecule agonists, cell-based qHTS assay with human liver microsomes (AID 1963577). In outline:
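p53RE-bla reporter cells were pre-incubated 5 h at 37 C, then treated with compounds plus human liver microsomes (0.5 mg/mL final) and NADPH (0.5 mg/mL final) for 16 h at 37 C. Beta-lactamase activity was read by LiveBLAzer fluorescence after 2 h at room temperature.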

Assay [7] is described as follows: p53 small molecule agonists, cell-based qHTS assay with rat liver microsomes (AID 1963578). In outline: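 p53RE-bla cells were exposed to compounds together with rat liver microsomes (0.5 mg/mL final) and NADPH (0.5 mg/mL final) for 16 h at 37 C, then read by LiveBLAzer beta-lactamase fluorescence after 2 h at room temperature.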
Assay [8] in a line: p53 small molecule agonists, cell-based qHTS assay with human liver microsomes: qHTS cell viability counter screen (AID 1963579). Note: nearly all actives have a fitted effect of over 45% in size. The essentials: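 p53RE-bla cells (4,000/well) were pre-incubated 5 h at 37 C, then given compounds in DMSO plus human liver microsomes (0.5 mg/mL final) and NADPH (0.5 mg/mL final) for 16 h at 37 C. Viability was read by CellTiter-Glo luminescence.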

Assay [9] can be described thus: p53 small molecule agonists, cell-based qHTS assay with rat liver microsomes: qHTS cell viability counter screen (AID 1963580). Note: nearly all actives have a fitted effect of over 45% in size. Note: potency is the fitted concentration of half-maximal effect. The essentials:
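Luminescent ATP readout (CellTiter-Glo, 30 min at room temperature) reports viability of p53RE-bla HCT-116 cells after 16 h at 37 C with test compounds under metabolic activation by rat liver microsomes and NADPH at 0.5 mg/mL final each.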

Assay [10] is described as follows: p53 small molecule agonists, cell-based qHTS assay: qHTS cell viability counter screen (AID 1963581). Note: nearly all actives have a fitted effect of over 45% in size. In outline:
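ATP content measured by luminescence in HCT-116 p53RE-bla cells treated 16 h at 37 C, same wells as the reporter screen.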

Assay [11] deals with Beta-2 adrenergic receptor (Homo sapiens) (UniProt P07550). In words: Adrenergic beta2 receptor (ADRB2) small molecule agonists, cell-based qHTS assay (AID 1963593).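 Note: CHO cells stably overexpressing human ADRB2.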 In outline: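 CHO cells stably over-expressing ADRB2 were plated overnight at 37C, then dosed with compounds plus a stimulation mix containing 100uM IBMX and 25uM Ro-20-1724 for 0.5hr at room temperature. cAMP was measured by HTRF competition, 1hr.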
Chain of Beta-2 adrenergic receptor (Homo sapiens) (P07550 whole entry, looked up): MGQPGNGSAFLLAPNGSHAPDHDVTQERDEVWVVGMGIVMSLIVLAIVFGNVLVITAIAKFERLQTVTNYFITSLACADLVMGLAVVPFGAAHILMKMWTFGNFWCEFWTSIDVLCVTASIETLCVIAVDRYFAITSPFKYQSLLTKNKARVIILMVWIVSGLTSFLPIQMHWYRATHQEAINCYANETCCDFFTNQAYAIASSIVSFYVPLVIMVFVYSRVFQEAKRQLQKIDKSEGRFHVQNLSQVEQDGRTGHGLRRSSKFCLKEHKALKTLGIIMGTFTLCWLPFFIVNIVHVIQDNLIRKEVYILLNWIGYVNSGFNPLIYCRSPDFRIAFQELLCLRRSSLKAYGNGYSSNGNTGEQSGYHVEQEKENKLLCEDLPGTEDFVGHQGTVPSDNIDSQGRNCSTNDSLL

The target of assay [12] is D(2) dopamine receptor (Homo sapiens) (UniProt P14416). In words: Dopamine D2 receptor (DRD2) small molecule agonists, cell-based qHTS assay (AID 1963594). Note: nearly all actives have a fitted effect of over 35% in size. The essentials: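 HEK293 cells stably expressing DRD2 were cultured 24 h at 37 C, then given Ro20-1724 (0.1 mM final) and compounds for 10 min at room temperature. NKH477 (200nM) was then added for 30 min. cAMP was read by HTRF.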
Chain of D(2) dopamine receptor (Homo sapiens) (P14416 whole entry, looked up): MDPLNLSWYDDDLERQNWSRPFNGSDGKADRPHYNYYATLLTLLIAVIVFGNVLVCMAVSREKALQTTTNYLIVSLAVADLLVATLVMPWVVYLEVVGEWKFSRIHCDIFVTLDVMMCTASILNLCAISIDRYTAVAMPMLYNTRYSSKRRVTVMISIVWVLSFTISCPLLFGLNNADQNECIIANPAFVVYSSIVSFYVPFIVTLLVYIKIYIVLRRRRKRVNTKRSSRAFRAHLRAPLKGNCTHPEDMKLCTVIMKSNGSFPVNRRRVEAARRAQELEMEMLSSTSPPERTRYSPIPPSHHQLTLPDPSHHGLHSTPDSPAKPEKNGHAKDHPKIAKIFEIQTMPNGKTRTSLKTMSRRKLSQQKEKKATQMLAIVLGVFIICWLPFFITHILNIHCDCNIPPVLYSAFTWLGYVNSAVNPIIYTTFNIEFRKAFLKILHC

The target is the same in assay [13]. In words: Dopamine D2 receptor (DRD2) small molecule antagonists, cell-based qHTS assay (AID 1963595; active = well fitted inhibition curve with a large enough effect in the signal ratio in the repeat runs, with a control signal flat; the % refers to the signal ratio). In outline: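 Cells were plated and grown for 24 h at 37 °C. Ro20-1724 (0.1 mM final) went in first, then compound for 10 min. NKH477 (200 nM) with quinpirole (12 nM) followed for 30 min at RT, then HTRF detection reagents for 1 h.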
Assay [14] deals with 5-hydroxytryptamine receptor 2A (Homo sapiens) (UniProt P28223). In words: 5-hydroxytryptamine receptor 2A (HTR2A) small molecule antagonists, cell-based qHTS assay (AID 1963586). Note: nearly all actives have a fitted effect of over 45% in size. In outline: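 CHO cells stably expressing human HTR2A were plated for 18 h at 37 C, then loaded with calcium dye for 1 h. Compounds were preincubated 5 min at room temperature before DOI (4 nM solution) was added. Kinetic fluorescence was read for 3 min.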
Chain of 5-hydroxytryptamine receptor 2A (Homo sapiens) (P28223 whole entry, looked up): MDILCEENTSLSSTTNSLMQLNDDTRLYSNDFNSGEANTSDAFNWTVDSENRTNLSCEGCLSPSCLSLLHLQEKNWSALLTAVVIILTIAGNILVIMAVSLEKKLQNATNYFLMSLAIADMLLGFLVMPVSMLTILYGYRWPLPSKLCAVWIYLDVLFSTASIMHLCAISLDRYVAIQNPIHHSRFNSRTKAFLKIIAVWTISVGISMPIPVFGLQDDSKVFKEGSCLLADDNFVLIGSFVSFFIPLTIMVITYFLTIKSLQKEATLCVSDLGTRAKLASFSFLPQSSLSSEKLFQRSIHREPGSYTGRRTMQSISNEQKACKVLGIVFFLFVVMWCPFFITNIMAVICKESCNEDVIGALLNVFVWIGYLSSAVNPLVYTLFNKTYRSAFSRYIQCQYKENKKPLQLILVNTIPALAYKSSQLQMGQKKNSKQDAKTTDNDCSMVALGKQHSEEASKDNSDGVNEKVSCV

Assay [15] has the same target. In words: 5-hydroxytryptamine receptor 2A (HTR2A) small molecule agonists, cell-based qHTS assay (AID 1963587). Note: nearly all actives have a fitted effect of over 30% in size. In outline: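 HTR2A-CHO cells, plated 18 h at 37 C/5% CO2, dye-loaded 1 h at 37 C; compounds in DMSO added by pin tool (agonist mode). Intracellular calcium flux read as kinetic fluorescence on FDSS over 2 min at 1 s intervals.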
Assay [16] has as its target Muscarinic acetylcholine receptor M1 (Homo sapiens) (UniProt P11229). In words: Cholinergic receptor muscarinic 1 (CHRM1) small molecule antagonists, cell-based qHTS assay (AID 1963588). Note: nearly all actives have a fitted effect of over 40% in size. In outline: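 Compounds were tested at 15 concentrations in three independent runs. Dye-loaded CHRM1-CHO cells were exposed 5 min at room temperature before stimulation by acetylcholine added at 50nM. Intracellular calcium was read kinetically on FDSS for 3 min.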

Assay [17] has the same target. In words: Cholinergic receptor muscarinic 1 (CHRM1) small molecule agonists, cell-based qHTS assay (AID 1963589). Note: nearly all actives have a fitted effect of over 35% in size. The essentials:
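Homogeneous fluorescence calcium flux, agonist mode. Human M1-expressing CHO cells; compound dosed at 15 concentrations, three independent runs; signal sampled every 1 sec.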

Assay [18] in a line: cAMP Responsive Elements (CRE) small molecule agonists, cell-based qHTS assay (AID 1963590). The essentials:
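HEK 293T cells stably bearing CRE-bla were plated at 2,000 cells per well and rested 18 h. Compounds, positive controls or DMSO were added for 3 h at 37 C. LiveBLAzer B/G substrate was then loaded for 2 h at room temperature.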

The nature of assay [19]: cAMP Responsive Elements (CRE) small molecule antagonists, cell-based qHTS assay (AID 1963591; active = well fitted inhibition curve with a large enough effect in the signal ratio in the repeat runs, not every such curve was filed as active; the % refers to the signal ratio). In outline:
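First, CRE-bla HEK293T cells settled 18 h at 37 C. Next, compound and 0.25 uM final NKH477 were applied for 3 h. Last, LiveBLAzer B/G substrate was loaded for 2 h at room temperature.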

Assay [20] addresses Beta-2 adrenergic receptor (Homo sapiens) (UniProt P07550). In words: Adrenergic beta2 receptor (ADRB2) small molecule antagonists, cell-based qHTS assay (AID 1963592). Note: series mostly up to about 92 µM; nearly all actives have a fitted effect of over 50% in size. The essentials: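 Assay format: CHO-ADRB2 cells, 18-20hr seeding at 37C/5% CO2, then compound plus 1nM isoproterenol agonist mix for 0.5hr RT. Homogeneous time-resolved fluorescence cAMP detection after 1hr, expressed as 665/615 nm ratio.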

Chain of KiSS-1 receptor (Homo sapiens) (Q969F8 whole entry, looked up): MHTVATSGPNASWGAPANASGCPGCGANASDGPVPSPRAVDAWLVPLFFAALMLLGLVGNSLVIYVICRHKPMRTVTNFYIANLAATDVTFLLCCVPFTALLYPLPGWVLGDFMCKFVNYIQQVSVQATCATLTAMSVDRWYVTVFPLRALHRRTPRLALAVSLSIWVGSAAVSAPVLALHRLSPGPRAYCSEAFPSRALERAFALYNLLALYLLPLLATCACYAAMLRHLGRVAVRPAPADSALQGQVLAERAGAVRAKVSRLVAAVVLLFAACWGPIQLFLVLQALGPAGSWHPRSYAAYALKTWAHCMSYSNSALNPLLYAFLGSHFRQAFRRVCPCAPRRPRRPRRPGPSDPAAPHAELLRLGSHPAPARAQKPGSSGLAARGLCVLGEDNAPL
Chain of Muscarinic acetylcholine receptor M1 (Homo sapiens) (P11229 whole entry, looked up): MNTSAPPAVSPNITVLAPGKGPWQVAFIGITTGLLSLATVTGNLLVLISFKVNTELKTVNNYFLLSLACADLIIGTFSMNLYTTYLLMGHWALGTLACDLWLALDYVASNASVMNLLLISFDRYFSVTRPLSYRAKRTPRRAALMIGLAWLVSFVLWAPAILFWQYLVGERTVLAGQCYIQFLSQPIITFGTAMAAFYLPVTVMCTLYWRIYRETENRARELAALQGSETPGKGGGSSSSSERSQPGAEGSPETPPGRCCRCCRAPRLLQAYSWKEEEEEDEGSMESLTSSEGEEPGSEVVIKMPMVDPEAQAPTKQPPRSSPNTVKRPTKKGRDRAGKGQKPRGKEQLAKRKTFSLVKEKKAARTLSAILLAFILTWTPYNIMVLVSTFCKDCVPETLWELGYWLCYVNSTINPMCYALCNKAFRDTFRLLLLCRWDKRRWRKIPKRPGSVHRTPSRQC

As for `COc1c(C)c2c(c(O)c1C/C=C(\C)CCC(=O)OCCN1CCOCC1)C(=O)OC2`, the Potency result in assay [1], in assay [2], in [3], in assay [6], in assay [7] and in assay [8] was “inactive” each time. In addition, the Potency entry in [9], in assay [10], in [11], in assay [12] and in [13] was “inactive” throughout. The outcome in assay [4] and in [5] was inactive.

On to `OCCN1C[C@H](O)[C@@H](O)[C@H](O)[C@H]1CO`, for which the Potency result in [1], in [2], in assay [3], in assay [6], in [7] and in assay [8] was “inactive” in each case. The Potency entry in assay [9], in assay [14], in assay [15], in assay [16], in assay [17] and in assay [18] was “inactive” each time. Also, the Potency result in assay [19], in assay [20], in assay [11], in [12] and in assay [13] was “inactive” each time. The result in [4] and in assay [5] was inactive.

For the molecule `COc1ccccc1OC(=O)Oc1ccccc1OC`, the Potency entry in assay [1], in assay [2], in assay [3], in [6], in [7] and in assay [8] was “inactive” each time. Besides, the Potency entry in assay [9], in assay [14], in assay [15], in assay [16], in assay [17] and in [18] was “inactive” in each case. For the same molecule, the Potency entry in assay [19], in [20], in [11], in assay [12] and in [13] was “inactive” in each case. For the same molecule, the result in assay [4] and in assay [5] was inactive.

Consider `O=c1cccccc1O`, for which the Potency in assay [1] is 44.1 µM (active); in assay [2], 24.8 µM (active); in [9], 29.4 µM (active). The Potency entry in assay [3], in assay [6], in assay [7], in assay [8], in assay [14] and in assay [15] was “inactive” each time. The Potency entry in assay [16], in [17], in [18], in assay [19], in assay [20] and in assay [12] was “inactive” throughout. Also, in [13], the Potency result is “inactive”. Also, the result in assay [4] and in assay [5] was inactive.

Consider `COc1ccc2c(c1)c(CC(=O)OCC(=O)O)c(C)n2C(=O)c1ccc(Cl)cc1`, for which the Potency entry in assay [1], in assay [2], in assay [3], in [6], in assay [7] and in assay [8] was “inactive” throughout. In addition, the Potency result in assay [9], in assay [10], in [20], in [12] and in assay [13] was “inactive” each time. Moreover, the result in assay [4] and in assay [5] was inactive.

The record behind these values is PubChem BioAssay (Tox21).
